One may read the inhibition as the change of the read-out against control, counted positive when it falls.

Assay [1] deals with Tyrosine-protein kinase ABL1 (Homo sapiens), P00519 [T315I]. To be noted: at 1 µM.
Assay [2] has as its system Tyrosine-protein kinase ABL1 (Homo sapiens), P00519 [Y253F]. Conditions: at 0.1 µM.
The test system is the same in assay [3]. To be noted: at 1 µM.
Assay [4] addresses Tyrosine-protein kinase ABL1 (Homo sapiens) (UniProt P00519). Conditions: at 0.1 µM.
Assay [5] shares this target. To be noted: at 1 µM.
For assay [6], the target named is ALK tyrosine kinase receptor (Homo sapiens) (UniProt Q9UM73). To be noted: at 0.1 µM.
Assay [7] has the same target. Conditions: at 1 µM.
The target of assay [8] is Tyrosine-protein kinase ABL2 (Homo sapiens) (UniProt P42684). To be noted: at 0.1 µM.
The target is the same in assay [9]. Conditions: at 1 µM.
Assay [10] has as its target Tyrosine-protein kinase receptor UFO (Homo sapiens) (UniProt P30530). To be noted: at 0.1 µM.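 Note: values are mean percent inhibition of AXL from the GSK PKIS screen.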

Sequence of Tyrosine-protein kinase receptor UFO (Homo sapiens) (P30530 whole entry): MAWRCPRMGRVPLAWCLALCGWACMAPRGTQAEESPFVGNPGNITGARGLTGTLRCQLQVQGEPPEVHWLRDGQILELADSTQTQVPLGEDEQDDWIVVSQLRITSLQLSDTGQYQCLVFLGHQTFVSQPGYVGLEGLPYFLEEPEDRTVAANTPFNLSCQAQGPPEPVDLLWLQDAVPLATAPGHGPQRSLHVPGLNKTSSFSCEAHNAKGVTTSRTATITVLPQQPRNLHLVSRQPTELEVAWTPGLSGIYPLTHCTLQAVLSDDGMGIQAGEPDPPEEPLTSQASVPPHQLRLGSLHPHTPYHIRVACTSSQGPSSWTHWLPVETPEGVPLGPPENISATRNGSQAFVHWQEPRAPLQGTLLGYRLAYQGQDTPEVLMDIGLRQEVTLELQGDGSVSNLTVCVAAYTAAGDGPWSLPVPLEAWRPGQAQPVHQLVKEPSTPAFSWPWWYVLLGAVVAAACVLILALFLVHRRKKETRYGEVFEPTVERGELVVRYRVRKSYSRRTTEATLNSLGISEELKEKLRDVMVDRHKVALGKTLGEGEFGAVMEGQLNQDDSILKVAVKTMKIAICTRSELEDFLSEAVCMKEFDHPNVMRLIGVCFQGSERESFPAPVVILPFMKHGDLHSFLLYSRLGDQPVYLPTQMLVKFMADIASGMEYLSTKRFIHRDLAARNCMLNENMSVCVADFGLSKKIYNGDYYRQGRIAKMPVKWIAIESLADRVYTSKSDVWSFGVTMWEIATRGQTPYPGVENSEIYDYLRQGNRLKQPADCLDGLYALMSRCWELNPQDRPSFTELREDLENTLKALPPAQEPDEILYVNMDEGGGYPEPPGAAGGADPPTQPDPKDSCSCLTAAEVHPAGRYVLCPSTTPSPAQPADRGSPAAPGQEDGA
Sequence of ALK tyrosine kinase receptor (Homo sapiens) (Q9UM73 19-1620 limits assumed): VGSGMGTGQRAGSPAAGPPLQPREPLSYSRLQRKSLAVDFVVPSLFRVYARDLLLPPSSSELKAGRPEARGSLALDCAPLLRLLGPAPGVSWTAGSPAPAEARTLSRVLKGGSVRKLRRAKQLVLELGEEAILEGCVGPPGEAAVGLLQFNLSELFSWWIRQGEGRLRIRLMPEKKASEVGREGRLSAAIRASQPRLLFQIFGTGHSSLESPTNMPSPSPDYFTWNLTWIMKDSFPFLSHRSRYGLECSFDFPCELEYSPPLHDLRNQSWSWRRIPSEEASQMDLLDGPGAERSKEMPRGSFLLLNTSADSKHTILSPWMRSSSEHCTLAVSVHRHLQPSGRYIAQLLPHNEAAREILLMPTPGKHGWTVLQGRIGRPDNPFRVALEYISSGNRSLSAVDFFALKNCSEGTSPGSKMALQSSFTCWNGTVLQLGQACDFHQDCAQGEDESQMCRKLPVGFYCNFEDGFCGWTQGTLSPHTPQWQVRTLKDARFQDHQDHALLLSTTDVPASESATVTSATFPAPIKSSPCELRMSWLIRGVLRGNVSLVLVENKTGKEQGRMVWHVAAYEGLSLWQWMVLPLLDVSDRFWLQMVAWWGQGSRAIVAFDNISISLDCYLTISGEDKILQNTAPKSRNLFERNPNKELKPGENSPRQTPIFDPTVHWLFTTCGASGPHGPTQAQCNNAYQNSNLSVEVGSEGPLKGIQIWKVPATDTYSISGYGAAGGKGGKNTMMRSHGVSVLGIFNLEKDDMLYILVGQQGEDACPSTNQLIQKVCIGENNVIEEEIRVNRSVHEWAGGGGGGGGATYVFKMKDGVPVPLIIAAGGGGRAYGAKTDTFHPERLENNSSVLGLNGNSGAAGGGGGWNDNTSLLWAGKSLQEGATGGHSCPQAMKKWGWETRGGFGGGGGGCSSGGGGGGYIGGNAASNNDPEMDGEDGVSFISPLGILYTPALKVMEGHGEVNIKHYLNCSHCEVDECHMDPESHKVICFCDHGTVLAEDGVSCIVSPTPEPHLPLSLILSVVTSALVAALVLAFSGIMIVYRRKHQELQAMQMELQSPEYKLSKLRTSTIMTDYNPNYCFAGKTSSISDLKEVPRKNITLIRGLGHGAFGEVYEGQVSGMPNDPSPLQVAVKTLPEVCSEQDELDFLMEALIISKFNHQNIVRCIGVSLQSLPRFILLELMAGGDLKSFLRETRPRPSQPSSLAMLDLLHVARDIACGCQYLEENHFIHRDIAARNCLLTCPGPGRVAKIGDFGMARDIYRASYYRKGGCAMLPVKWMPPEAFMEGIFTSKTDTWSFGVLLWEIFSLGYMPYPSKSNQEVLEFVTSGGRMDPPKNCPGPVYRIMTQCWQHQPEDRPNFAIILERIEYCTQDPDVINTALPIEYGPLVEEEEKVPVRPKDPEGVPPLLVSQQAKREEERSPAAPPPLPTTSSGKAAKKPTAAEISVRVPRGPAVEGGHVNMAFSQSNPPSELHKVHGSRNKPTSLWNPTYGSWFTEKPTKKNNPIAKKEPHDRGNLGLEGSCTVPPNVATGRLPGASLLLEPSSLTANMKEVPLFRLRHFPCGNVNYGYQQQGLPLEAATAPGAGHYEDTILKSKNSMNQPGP
Sequence of Tyrosine-protein kinase ABL2 (Homo sapiens) (P42684 whole entry): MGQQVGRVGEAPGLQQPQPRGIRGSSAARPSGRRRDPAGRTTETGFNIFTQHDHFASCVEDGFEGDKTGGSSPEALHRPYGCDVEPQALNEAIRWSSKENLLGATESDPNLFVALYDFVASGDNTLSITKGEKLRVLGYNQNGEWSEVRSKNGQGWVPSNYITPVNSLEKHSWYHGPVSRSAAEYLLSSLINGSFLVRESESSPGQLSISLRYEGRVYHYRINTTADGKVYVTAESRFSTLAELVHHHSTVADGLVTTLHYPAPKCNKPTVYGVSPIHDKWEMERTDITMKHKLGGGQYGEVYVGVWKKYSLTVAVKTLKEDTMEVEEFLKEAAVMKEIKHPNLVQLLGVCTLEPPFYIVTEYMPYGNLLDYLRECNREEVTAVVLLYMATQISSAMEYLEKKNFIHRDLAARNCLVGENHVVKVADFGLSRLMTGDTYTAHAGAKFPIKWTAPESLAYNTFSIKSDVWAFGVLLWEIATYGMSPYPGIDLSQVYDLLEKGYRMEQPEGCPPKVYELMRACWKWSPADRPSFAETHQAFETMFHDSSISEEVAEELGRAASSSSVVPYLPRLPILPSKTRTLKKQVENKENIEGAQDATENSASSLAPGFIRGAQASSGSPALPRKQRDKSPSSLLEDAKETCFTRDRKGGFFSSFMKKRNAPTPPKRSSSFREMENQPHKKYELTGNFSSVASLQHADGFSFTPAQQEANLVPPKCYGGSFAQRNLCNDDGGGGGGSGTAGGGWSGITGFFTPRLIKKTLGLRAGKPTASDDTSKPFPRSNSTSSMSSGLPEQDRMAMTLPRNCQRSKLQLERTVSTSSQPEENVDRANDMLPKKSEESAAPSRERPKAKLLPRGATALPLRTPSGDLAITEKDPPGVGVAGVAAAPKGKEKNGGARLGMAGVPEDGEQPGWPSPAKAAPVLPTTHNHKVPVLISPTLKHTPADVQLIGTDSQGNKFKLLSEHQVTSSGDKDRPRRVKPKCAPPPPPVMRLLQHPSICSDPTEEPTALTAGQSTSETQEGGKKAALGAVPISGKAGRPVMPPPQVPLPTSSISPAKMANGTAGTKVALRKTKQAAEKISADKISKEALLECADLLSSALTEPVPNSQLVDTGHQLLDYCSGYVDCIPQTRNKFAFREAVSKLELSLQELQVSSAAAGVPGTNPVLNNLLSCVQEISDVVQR

As to `CCn1c(-c2nonc2N)nc2c(N3CCCC3)nccc21`, the inhibition was 0.72% in [1]; -1.15% in assay [2]; 2.07% in assay [3]; -1.74% in assay [4]; 0.66% in assay [5]; -1.38% in [6]. For the same compound, the inhibition in [7] was -2.28%; in [8], 0.18%; in assay [9], 7.36%; in assay [10], 0.14%.
For `O=C1NC(=O)C(c2ccc(Cl)cc2)=C1Nc1ccc(Cl)c(C(=O)O)c1`, the inhibition in assay [1] was 3%; in assay [2], 2.01%; in [3], 0.85%; in assay [4], -0.85%; in [5], 7.52%; in assay [6] it was -2.28%. Moreover, the inhibition in assay [7] is -1.12%; in assay [8], -0.74%; in assay [9] it was 7.37%; in assay [10], 2.69%.
`CCCN1CCC=C(c2ccc(Nc3nc(Nc4ccccc4C(N)=O)c4cc[nH]c4n3)c(C)c2)C1`: the inhibition was 12.1% in assay [1]; 1.82% in assay [2]; 7.55% in assay [3]; 5.84% in assay [4]; 16.4% in assay [5]; 76.2% in assay [6]. Further, the inhibition in [7] stood at 82.1%; in [8], 10%; in assay [9] it was 13%; in assay [10], 8.88%.
As to `COc1cc2ncn(-c3cc(O[C@@H](C)c4ccccc4Cl)c(C(N)=O)s3)c2cc1OC`, the inhibition in assay [1] was determined as 13.5%; in [2] it was 6.04%; in assay [3], 25.9%; in assay [4], 7.09%; in [5], 28.4%; in [6], 3.25%. In addition, the inhibition is 6.34% in assay [7], 3.24% in assay [8], 11.4% in assay [9] and -8.48% in [10].
For the compound `Fc1cccc(COc2ccc(Nc3ncnc4cc(-c5ccc[nH]5)sc34)cc2Cl)c1`, the inhibition is 5.41% in assay [1]; 3.92% in assay [2]; 8.02% in [3]; 0.53% in [4]; 10.7% in assay [5]; -2.31% in [6]. The inhibition in assay [7] is 2.96%; in assay [8] it was 3.02%; in assay [9], 9.41%; in [10], -2.49%.
With `Cc1nnc(-c2ccc(C)c(-c3ccc(C(=O)Nc4cccc(C#N)c4)cc3)c2)o1`, the inhibition in assay [1] is 2.58%; in assay [2] it was 1.18%; in [3], 3.76%; in [4], 3.64%; in [5], 5.81%; in assay [6] it was 3.61%. Also, the inhibition in [7] was 2.36%; in [8] it was 4.17%; in assay [9] it was 6.56%; in assay [10], -4.6%.
`CS(=O)(=O)CCNCc1nc(-c2ccc3ncnc(Nc4ccc(F)c(Cl)c4)c3c2)cs1`: the inhibition was determined as 6.43% in assay [1]; 1.82% in [2]; 18.3% in assay [3]; 3.89% in assay [4]; 18.2% in [5]; 0.89% in assay [6]. Also, the inhibition in [7] came out at 3.6%; in [8] it was 4.58%; in assay [9] it was 9.66%; in assay [10], 0.38%.
In the case of `CCn1c(-c2nonc2N)nc2c(C#CC(C)(C)O)nc(OC[C@@H](N)c3ccccc3)cc21`, the inhibition in assay [1] was 3.35%; in assay [2] it was 0.12%; in assay [3], 2.98%; in [4], 7.72%; in assay [5] it was 10.1%; in assay [6], -0.2%. The inhibition was found to be 10.2% in [7], 5.61% in assay [8], 1.83% in assay [9] and 2.41% in [10].
`NS(=O)(=O)c1ccc(N/N=C2\C(=O)Nc3ccc(C(=O)NCCc4c[nH]cn4)cc32)cc1`: the inhibition was 11.6% in assay [1]; 3.56% in [2]; 12.1% in assay [3]; 5.35% in [4]; 15.3% in [5]; 3.67% in [6]. The inhibition is 12.9% in assay [7], 4.29% in assay [8], 9.57% in assay [9] and -2.52% in assay [10].
With `CCc1cccc(NC(=O)Nc2ccc(Oc3ccc4nc(NC(=O)OC)[nH]c4c3)cc2)c1`, the inhibition in assay [1] amounted to 51.3%; in assay [2] it was 18.3%; in assay [3], 26.6%; in [4], 7.41%; in assay [5], 23.8%; in [6], 1.34%. Also, the inhibition in assay [7] amounted to 3.68%; in assay [8] it was 14.8%; in [9], 44.8%; in [10] it was 9.63%.
On to `CCCN1CCC(Oc2cc(Nc3nc(Nc4cccc(F)c4C(N)=O)c4cc[nH]c4n3)c(OC)cc2Cl)CC1`, for which the inhibition in [1] stood at 1.37%; in assay [2], 1.12%; in [3] it was 3.82%; in assay [4], 4.76%; in assay [5], 10.1%; in [6] it was 55.7%. Moreover, the inhibition came out at 78.2% in assay [7], 4.89% in assay [8], 12.3% in [9] and 5.22% in assay [10].
Turning to `O=C1NC(=O)C(c2cccc(Cl)c2)=C1Nc1ccc(O)c(Cl)c1`, the inhibition in assay [1] is -0.11%; in [2], -0.8%; in [3], 2.65%; in [4], 2.51%; in assay [5], 7.89%; in [6], 0.73%. The inhibition amounted to 4.45% in assay [7], 2.29% in assay [8], 8.28% in assay [9] and 0.38% in assay [10].
For `Nc1ncnc2occ(-c3ccc(NC(=O)Nc4cc(C(F)(F)F)cc(C(F)(F)F)c4)cc3)c12`, the inhibition in assay [1] is 83.3%; in assay [2] it was 9.88%; in assay [3], 42.3%; in assay [4], 3.94%; in assay [5], 43.5%; in [6] it was 2.49%. In addition, the inhibition in [7] is 10.8%; in [8] it was 6.22%; in assay [9], 48.9%; in assay [10] it was -0.91%.
On to `Nc1nc(-c2ccccn2)c(-c2ccc3ncccc3n2)s1`, for which the inhibition amounted to 3.65% in assay [1]; 3.71% in assay [2]; 3.66% in assay [3]; 5.61% in assay [4]; 12.5% in [5]; 1.41% in [6]. Further, the inhibition in [7] was 4.86%; in assay [8], 3.71%; in [9], 8.87%; in [10], -2.51%.
As to `NC(=O)c1ccc(-c2nc(-c3ccccn3)c(-c3ccc4c(c3)OCO4)[nH]2)cc1`, the inhibition amounted to 2.56% in assay [1]; 1.74% in assay [2]; 2.37% in [3]; 1.82% in [4]; 6.95% in [5]; 1.12% in assay [6]. Moreover, the inhibition in assay [7] is 2.39%; in assay [8], 1.95%; in [9], 6.03%; in [10] it was -3.37%.
As for `O=C1NC(=O)C(c2ccccc2Cl)=C1Nc1cccc(O)c1`, the inhibition was found to be 6.08% in [1]; 3.51% in assay [2]; 3.33% in [3]; 4.23% in assay [4]; 9.09% in assay [5]; 2.43% in [6]. Further, the inhibition in assay [7] was 4.74%; in assay [8] it was 4.43%; in assay [9], 1.33%; in [10], -5.88%.
In the case of `Cc1nn(C)c2cc(N(C)c3ccnc(Nc4cccc(S(N)(=O)=O)c4)n3)ccc12`, the inhibition in [1] was determined as 68.1%; in [2] it was 45.3%; in assay [3], 84.5%; in [4] it was 28.3%; in assay [5], 74.9%; in [6], 3.45%. The inhibition in [7] is 19.2%; in assay [8], 30.2%; in assay [9] it was 74.4%; in assay [10] it was -2.86%.
